# Assay results reported in PubChem BioAssay (NCATS).
# Several values for one entry are separate records, joined by “and”; a condition that tells them apart may be missing. Identical values can stand only once. Records with an inconclusive call do not appear. Activity calls are given as the source filed them. Unless noted, calls follow the shape of the dose curve; as a rule, active = well fitted curve in the direction sought with a large enough effect; inconclusive = small, poorly fitted or top-dose-only effect, or another doubt; inactive = no such curve, though single readings can be large; an effect the other way counts as inactive or inconclusive.
# Tests used:
# [1] = AP1 Signaling Pathway (AID 357; active = well fitted curve in either direction with a large enough effect, not every such curve was filed as active; also: % is scaled to controls: 0 for no effect and ±100 for the full control effect); conditions: ME-180 AP-1-bla reporter, EGF-induced, beta-lactamase ratio, 5 h
# Method in brief: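 AP-1-bla ME-180 cells with beta-lactamase reporter under AP-1 response element, stimulated with EC50 EGF; compounds titrated, 5 hours at 37 degrees Celsius. CCF4 read at 460/530 nm ratio; positive and negative modulators judged by AC50.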
# [2] = target: Cytochrome P450 1A2 (Homo sapiens) (UniProt P05177); assay: p450-cyp1a2 (AID 410; calls by dose curve;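 also: -100% = full effect of reference inhibitor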); conditions: recombinant CYP1A2, luciferin-ME demethylation, luminescence; series mostly up to 57 µM
# Sequence of Cytochrome P450 1A2 (Homo sapiens) (P05177 whole entry, looked up): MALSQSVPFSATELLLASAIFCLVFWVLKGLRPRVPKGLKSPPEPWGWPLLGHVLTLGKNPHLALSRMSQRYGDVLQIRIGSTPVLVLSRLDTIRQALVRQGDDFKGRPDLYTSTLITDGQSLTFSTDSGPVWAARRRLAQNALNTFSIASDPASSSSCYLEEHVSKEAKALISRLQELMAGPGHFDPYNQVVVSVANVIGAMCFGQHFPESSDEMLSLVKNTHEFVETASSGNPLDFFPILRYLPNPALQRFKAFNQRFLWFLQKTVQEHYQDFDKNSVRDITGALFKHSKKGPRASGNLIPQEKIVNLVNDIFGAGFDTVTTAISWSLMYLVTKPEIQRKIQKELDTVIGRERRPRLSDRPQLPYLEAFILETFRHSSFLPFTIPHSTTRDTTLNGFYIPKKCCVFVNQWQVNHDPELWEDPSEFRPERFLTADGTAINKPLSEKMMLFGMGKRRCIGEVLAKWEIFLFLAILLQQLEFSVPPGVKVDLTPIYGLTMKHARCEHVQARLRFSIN
# Method in brief: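 Inhibition was calculated relative to 57 uM furafylline (full inhibition). The reaction used human CYP1A2 at 20nM with Luciferin-ME at its Km, 100uM, driven by an NADPH-regenerating system for 60 min at room temperature.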
# [3] = NFAT Signaling Pathway (AID 444; active = well fitted curve in either direction with a large enough effect, not every such curve was filed as active;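 also: carbachol stimulus at about its EC50 of 1 µM final; % is scaled to controls: 0 for no effect and ±100 for the full control effect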); conditions: Jurkat NFAT-bla M1, carbachol, beta-lactamase ratio, 5 h
# Method in brief: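 Read-out: CCF4 FRET ratio (460 nm/530 nm) after 1 h RT dye loading, used for %activity and AC50 from titration series. Cells: Jurkat NFAT-β-lactamase/M1 line, treated with compound plus 1 uM carbachol for 5 h, 37 °C.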
# [4] = Stat Signaling Pathway (AID 446; active = well fitted curve in either direction with a large enough effect, not every such curve was filed as active;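 also: ME-180 cervical cancer cells given 40 pM IL-6 alongside compound; SIE-controlled beta-lactamase reporter measured as 460/530 nm FRET emission ratio; % is scaled to controls: 0 for no effect and ±100 for the full control effect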); conditions: ME-180 SIE beta-lactamase reporter, IL-6 stimulated, 5 h
# Method in brief: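 Screening format detects activators and inhibitors alike: ME-180 SIE-bla cells stimulated at 40 pM IL-6 for 5 hrs with compound, then dual-emission beta-lactamase read at 405 nm excitation.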
# [5] = target: Glucocorticoid receptor (Homo sapiens) (UniProt P04150); assay: GR-GFP Redistribution (AID 450;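 active = compounds whose dose series gives a full or clear partial fitted curve of increased nuclear translocation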; also: potency is read from the fitted curve at half-maximal effect); conditions: U2OS GR-GFP nuclear translocation, laser cytometry, 2 h
# Sequence of Glucocorticoid receptor (Homo sapiens) (P04150 whole entry, looked up, the tested form may be a part): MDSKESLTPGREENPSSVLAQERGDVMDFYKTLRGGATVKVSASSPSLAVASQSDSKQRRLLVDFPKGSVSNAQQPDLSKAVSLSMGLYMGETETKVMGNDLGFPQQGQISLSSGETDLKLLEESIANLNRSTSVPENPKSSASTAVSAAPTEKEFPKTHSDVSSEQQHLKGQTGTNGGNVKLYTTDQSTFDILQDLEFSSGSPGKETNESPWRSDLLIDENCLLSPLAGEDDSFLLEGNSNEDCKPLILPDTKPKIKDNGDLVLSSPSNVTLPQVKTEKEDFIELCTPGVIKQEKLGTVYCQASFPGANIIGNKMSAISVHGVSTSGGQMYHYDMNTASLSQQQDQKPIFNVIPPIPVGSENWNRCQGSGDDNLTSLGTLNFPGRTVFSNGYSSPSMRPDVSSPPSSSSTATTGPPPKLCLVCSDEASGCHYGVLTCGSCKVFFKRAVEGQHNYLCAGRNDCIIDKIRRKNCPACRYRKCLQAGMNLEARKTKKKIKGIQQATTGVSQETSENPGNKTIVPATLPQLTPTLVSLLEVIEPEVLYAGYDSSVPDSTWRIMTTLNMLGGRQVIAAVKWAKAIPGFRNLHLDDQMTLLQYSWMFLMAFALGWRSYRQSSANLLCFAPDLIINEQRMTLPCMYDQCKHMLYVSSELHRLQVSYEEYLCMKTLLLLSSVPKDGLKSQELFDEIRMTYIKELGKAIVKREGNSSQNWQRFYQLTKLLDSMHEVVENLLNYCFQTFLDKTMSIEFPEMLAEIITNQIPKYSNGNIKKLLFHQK
# [6] = target: Glucocorticoid receptor (Homo sapiens) (UniProt P04150); assay: GR-EFC Redistribution (AID 451; calls by dose curve; also: potency is read from the fitted curve at half-maximal effect); conditions: CHO-K1 GR-EFC translocation, beta-gal luminescence, 2 h
# Method in brief: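 Translocation of GR-ED fusion to nuclear EA restores b-gal, read by luminescence after 1 h room-temperature detection. Engineered CHO-K1 biosensor cells, 1,000/well, exposed 2 h at 37 C to titrations up to 46 uM final.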
# [7] = target: Mitogen-activated protein kinase 10 (Mus musculus) (UniProt Q61831); assay: JNK3 AlphaScreen Assay (AID 530; active = well fitted curve in either direction with a large enough effect, not every such curve was filed as active;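 also: kinase came from lysate of stimulated human HepG2 cells; signal reports phosphorylation of biotinylated GST-cJun 1-79 at Ser73 with 10 µM ATP; % is scaled to controls: 0 for no effect and ±100 for the full control effect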); conditions: JNK3 lysate, c-Jun phosphorylation; series mostly up to 57.1 µM
# Method in brief: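 Room-temperature AlphaScreen kinase assay; pre-activated HepG2 lysate as JNK3 source, biotin-GST-cJun(1-79) substrate, 10 uM ATP, compound 15 min preincubation.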
# [8] = target: 3',5'-cyclic-AMP phosphodiesterase 4B (Homo sapiens) (UniProt Q07343); assay: qHTS Assay for Inhibitors of PDE-IV (AID 607; active = well fitted activation curve with a large enough effect in the main read-out, with a control signal flat, not every such curve was filed as active; also: % of control where 0% means no effect); conditions: HEK293 ACTOne CNG channel cells, membrane potential fluorescence; series mostly up to 22.9 µM
# Sequence of 3',5'-cyclic-AMP phosphodiesterase 4B (Homo sapiens) (Q07343 whole entry, looked up): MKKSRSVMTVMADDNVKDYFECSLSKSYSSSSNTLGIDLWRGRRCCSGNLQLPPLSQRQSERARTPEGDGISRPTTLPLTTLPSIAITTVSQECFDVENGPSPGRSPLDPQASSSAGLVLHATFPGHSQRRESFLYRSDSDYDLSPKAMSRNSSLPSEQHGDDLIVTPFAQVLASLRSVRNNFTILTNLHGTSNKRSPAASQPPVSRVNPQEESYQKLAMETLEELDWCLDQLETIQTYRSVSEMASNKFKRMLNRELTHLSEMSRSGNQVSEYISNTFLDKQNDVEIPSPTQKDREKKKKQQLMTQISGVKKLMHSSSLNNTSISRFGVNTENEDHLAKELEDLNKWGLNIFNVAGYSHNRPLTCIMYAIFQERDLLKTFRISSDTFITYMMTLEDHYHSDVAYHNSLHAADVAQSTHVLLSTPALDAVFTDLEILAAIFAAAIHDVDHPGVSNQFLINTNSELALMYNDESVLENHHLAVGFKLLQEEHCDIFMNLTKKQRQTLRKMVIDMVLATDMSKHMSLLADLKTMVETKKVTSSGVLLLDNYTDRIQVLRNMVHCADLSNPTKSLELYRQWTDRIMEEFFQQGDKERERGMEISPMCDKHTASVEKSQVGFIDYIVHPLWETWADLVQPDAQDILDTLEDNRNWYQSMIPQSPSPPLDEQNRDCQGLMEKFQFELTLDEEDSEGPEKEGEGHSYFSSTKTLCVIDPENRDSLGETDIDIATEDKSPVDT
# Method in brief: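 The readout is membrane depolarisation from a cAMP-sensing CNG channel, detected with a potential dye at ex 535/em 590. Cells were HEK293-derived (endogenous PDE-IV) at 1000 cells/well, titrated up to 22.9 uM final.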
# [9] = target: alpha-glucosidase (Oryza sativa, rice) (UniProt Q653V4); assay: Counterscreen for Glucocerebrosidase Inhibitors: qHTS Assay for Rice alpha-Glucosidase at pH 5.0 (AID 997); conditions: rice alpha-glucosidase enzyme activity; series mostly up to 76.9 µM;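 also: 0% = full activity with enzyme and -100% = basal without enzyme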
# Method in brief: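 Rice alpha-glucosidase (4 nM final) with 400 uM 4-methylumbelliferyl-alpha-D-glucopyranoside in citrate buffer pH 5.0, 20 min at room temperature, stopped at pH 10; fluorescence 365/440 nm, compounds 0.7 nM–77 uM, AC50 from Hill fits.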
# [10] = qHTS Assay for Lipid Storage Modulators (AID 1519; calls by dose curve); conditions: Drosophila S3 cells, BODIPY lipid droplet/cell ratio, laser cytometry, cells loaded with oleic acid
# Method in brief: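 Cells seeded at 5,000 per well were treated with compounds over a concentration series and loaded with oleic acid (400 uM, as added). Lipid droplet fluorescence (488 nm excitation, 500-530 nm channel) was read by laser-scanning cytometry and normalized to 20 uM Triacsin C.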
# [11] = target: ATP-dependent 6-phosphofructokinase (Trypanosoma brucei brucei) (UniProt O15648); assay: qHTS Assay to Find Inhibitors of T. brucei phosphofructokinase: hit validation (AID 492961); conditions: T. brucei PFK, ADP-Glo luminescence; series mostly up to 24.3 µM
# Sequence of ATP-dependent 6-phosphofructokinase (Trypanosoma brucei brucei) (O15648 whole entry, looked up): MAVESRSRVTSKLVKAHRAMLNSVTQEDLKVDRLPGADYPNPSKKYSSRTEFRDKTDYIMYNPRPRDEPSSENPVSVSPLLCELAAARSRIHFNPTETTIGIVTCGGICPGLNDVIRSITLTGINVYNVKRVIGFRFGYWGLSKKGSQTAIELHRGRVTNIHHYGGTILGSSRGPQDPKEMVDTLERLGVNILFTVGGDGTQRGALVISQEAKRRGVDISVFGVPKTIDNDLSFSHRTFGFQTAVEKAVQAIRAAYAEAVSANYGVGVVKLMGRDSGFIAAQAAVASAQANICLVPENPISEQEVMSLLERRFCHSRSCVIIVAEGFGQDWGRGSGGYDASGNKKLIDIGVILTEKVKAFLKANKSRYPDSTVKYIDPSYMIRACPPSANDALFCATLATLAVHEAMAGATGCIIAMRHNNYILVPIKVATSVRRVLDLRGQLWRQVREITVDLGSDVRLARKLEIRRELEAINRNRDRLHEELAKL
# Method in brief: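 In this biochemical qHTS validation, titrated compounds were tested against 1.25 nM PFK with 0.1 mM ATP and 0.5 mM F6P. Percent activity came from controls lacking or containing enzyme.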
# [12] = target: Ubiquitin carboxyl-terminal hydrolase 1 (Homo sapiens) (UniProt O94782); assay: Inhibitors of USP1/UAF1: Pilot qHTS (AID 504865); conditions: purified USP1/UAF1, Ub-rhodamine cleavage fluorescence; series mostly up to 54.9 µM;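 also: rhodamine fluorescence freed from ubiquitin-rhodamine substrate followed over time; top concentration of the series differs between compounds; % is scaled to controls: 0 for no effect and ±100 for the full control effect; nearly all actives have a fitted effect of over 35% in size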
# Sequence of Ubiquitin carboxyl-terminal hydrolase 1 (Homo sapiens) (O94782 whole entry, looked up): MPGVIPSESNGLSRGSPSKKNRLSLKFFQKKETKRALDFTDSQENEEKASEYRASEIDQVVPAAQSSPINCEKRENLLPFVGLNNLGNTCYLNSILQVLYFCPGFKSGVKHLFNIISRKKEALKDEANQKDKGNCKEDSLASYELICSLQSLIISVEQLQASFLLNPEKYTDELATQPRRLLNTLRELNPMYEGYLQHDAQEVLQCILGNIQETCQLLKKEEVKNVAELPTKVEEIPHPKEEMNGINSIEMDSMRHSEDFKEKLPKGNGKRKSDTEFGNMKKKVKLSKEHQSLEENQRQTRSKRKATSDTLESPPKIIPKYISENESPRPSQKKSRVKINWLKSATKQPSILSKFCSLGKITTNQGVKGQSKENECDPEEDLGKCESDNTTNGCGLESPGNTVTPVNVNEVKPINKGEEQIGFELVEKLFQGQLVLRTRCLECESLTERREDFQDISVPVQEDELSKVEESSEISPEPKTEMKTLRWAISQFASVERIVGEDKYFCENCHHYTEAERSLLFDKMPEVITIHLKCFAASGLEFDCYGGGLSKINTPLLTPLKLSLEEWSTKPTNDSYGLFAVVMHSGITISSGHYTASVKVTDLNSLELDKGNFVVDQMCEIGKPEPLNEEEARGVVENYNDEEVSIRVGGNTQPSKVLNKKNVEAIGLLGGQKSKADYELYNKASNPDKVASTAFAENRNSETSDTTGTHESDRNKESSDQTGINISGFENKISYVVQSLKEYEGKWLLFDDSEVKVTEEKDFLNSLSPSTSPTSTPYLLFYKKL
# Method in brief: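 Deubiquitinase activity followed as kinetic rhodamine fluorescence release from 150 nM Ub-Rho. 1 nM USP1/UAF1 with compound, after 15 min room-temperature preincubation, in HEPES pH 7.8 buffer containing TCEP, EDTA, BSA and Tween-20.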
# [13] = target: Luciferin 4-monooxygenase (Photinus pyralis) (UniProt P08659); assay: Biochemical firefly luciferase enzyme assay for NPC (AID 624030);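 also: purified P. pyralis luciferase at 10 nM with luciferin and ATP substrate; 0% = DMSO and -100% = full luciferase inhibition by PTC124 control; nearly all actives have a fitted effect of over 70% in size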; conditions: purified P. pyralis luciferase, luminescence, 5 min; series mostly up to 58.6 µM
# Sequence of Luciferin 4-monooxygenase (Photinus pyralis) (P08659 whole entry, looked up): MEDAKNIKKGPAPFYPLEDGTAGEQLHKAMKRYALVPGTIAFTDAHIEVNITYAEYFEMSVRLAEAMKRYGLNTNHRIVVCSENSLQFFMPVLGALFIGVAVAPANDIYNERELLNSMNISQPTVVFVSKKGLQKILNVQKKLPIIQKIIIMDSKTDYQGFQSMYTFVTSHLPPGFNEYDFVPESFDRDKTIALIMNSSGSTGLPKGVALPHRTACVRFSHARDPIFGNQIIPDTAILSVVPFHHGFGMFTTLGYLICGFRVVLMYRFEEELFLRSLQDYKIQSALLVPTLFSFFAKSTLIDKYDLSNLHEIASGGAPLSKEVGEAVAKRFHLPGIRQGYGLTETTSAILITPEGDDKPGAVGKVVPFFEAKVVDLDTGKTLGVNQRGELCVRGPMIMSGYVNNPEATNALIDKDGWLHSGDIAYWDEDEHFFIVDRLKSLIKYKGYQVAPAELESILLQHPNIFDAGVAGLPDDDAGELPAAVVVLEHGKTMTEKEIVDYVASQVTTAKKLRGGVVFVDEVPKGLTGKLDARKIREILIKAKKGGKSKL
# Method in brief: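 Direct inhibition of firefly luciferase enzyme (10 nM final, 50 mM Tris Acetate) assessed by luminescence within 5 minutes. Percent activity scaled between DMSO and PTC124 positive control, with concentration-effect curves classified by fit quality and response.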
# [14] = qHTS profiling for inhibitors of Plasmodium falciparum proliferation (AID 504749); also: potency is read from the fitted curve at half-maximal effect;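 as to activity, negative = inhibition: 0% = DMSO vehicle and full inhibition = artemisinin control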; as to all read-outs here: nearly all actives have a fitted effect of over 60% in size; conditions: P. falciparum in erythrocytes, SYBR Green DNA, 72 h; for activity, negative = inhibition: at 28.7 µM (top of the series)
# Method in brief: (§1)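 Three-day growth assay of blood-stage parasites in erythrocytes (0.3% parasitemia, 2.5% hematocrit) at 37 C, 5% CO2, quantified by SYBR Green DNA staining after overnight detergent lysis.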
# [15] = test system: AS120; assay: as above; conditions: P. falciparum in erythrocytes, SYBR Green DNA, 72 h; series mostly up to 28.7 µM
# Method in brief: as §1
# [16] = test system: CP238; assay: as above; conditions: P. falciparum in erythrocytes, SYBR Green DNA, 72 h; series mostly up to 12.8 µM
# Method in brief: as §1
# [17] = test system: CP250; assay: as above; conditions: P. falciparum in erythrocytes, SYBR Green DNA, 72 h; series mostly up to 12.8 µM
# Method in brief: as §1
# [18] = test system: CP262; assay: as above; conditions: P. falciparum in erythrocytes, SYBR Green DNA, 72 h; series mostly up to 12.8 µM
# Method in brief: as §1
# [19] = test system: CP265; assay: as above; conditions: P. falciparum in erythrocytes, SYBR Green DNA, 72 h; series mostly up to 12.8 µM
# Method in brief: as §1
# [20] = test system: FAB9; assay: as above; conditions: P. falciparum in erythrocytes, SYBR Green DNA, 72 h; series mostly up to 12.8 µM
# Method in brief: as §1
# [21] = at 7.69 µM (top of the series) unless noted
# [22] = measured here: cell count channel max response
# [23] = measured here: lipid channel max response
smiles,measurement,setting,value
C[C@H](NCCc1ccc(O)cc1)[C@@H](O)c1ccc(O)cc1,"activity change, negative = inhibition",[1]; at 17.2 µM (top of the series),-5.73% (inactive)
same,"activity change, negative = inhibition",[1]; at 38 µM (top of the series),12.1% (inactive)
same,Potency,[2],inactive
same,"activity change, negative = inhibition",[3]; [21],-28.4% [at 17.2 µM] (inactive)
same,"activity, negative = inhibition",[4]; [21],13.1% [at 17.2 µM] (inactive)
same,Potency,[5],> 46 µM (inactive) and > 20.6 µM (inactive)
same,Potency,[6],> 46 µM (inactive) and > 20.6 µM (inactive)
same,Potency,[7],inactive
same,Potency,[8],inactive
same,outcome,[9],inactive
same,"activity change, negative = inhibition",[10]; at 25.7 µM (top of the series),-0.451% (inactive)
same,max response,[10]; [22],-0.183%
same,max response,[10]; [23],-0.394%
same,outcome,[11],inactive
same,Potency,[12],inactive
same,outcome,[13],inactive
same,"activity, negative = inhibition",[14]; parasite line A,3.98% (inactive)
same,"activity, negative = inhibition",[14]; parasite line B,6.27% (inactive)
same,Potency,[15],inactive
same,Potency,[16],inactive
same,Potency,[17],inactive
same,Potency,[18],inactive
same,Potency,[19],inactive
same,Potency,[20],inactive
CC(=O)O[C@]1(C(C)=O)CC[C@@H]2[C@@H]3C=C(Cl)C4=CC(=O)[C@H]5C[C@@H]5[C@]4(C)[C@H]3CC[C@]21C,"activity change, negative = inhibition",[1]; at 17.2 µM (top of the series),5.64% (inactive)
same,"activity change, negative = inhibition",[1]; at 38 µM (top of the series),3.07% (inactive)
same,Potency,[2],inactive
same,"activity change, negative = inhibition",[3]; at 17.2 µM (top of the series),-18.6% (inactive)
same,"activity change, negative = inhibition",[3]; at 38 µM (top of the series),-9.31% (inactive)
same,"activity, negative = inhibition",[4]; [21],-5.59% [at 17.2 µM] (inactive)
same,Potency,[7],inactive
same,Potency,[8],inactive
same,outcome,[9],inactive
same,"activity change, negative = inhibition",[10]; at 25.7 µM (top of the series),-2.31% (inactive)
same,max response,[10]; [22],-4.56%
same,max response,[10]; [23],-7.45%
same,Potency,[12],inactive
CCN(CC)CCC[C@H](C)Nc1ccnc2cc(Cl)ccc12,"activity change, negative = inhibition",[1]; at 17.2 µM (top of the series),13.4% (inactive)
same,"activity change, negative = inhibition",[1]; at 38 µM (top of the series),1.88% (inactive)
same,"activity change, negative = inhibition",[3]; at 17.2 µM (top of the series),-9.2% (inactive)
same,"activity change, negative = inhibition",[3]; at 38 µM (top of the series),-24.9% (inactive)
same,"activity, negative = inhibition",[4]; at 17.2 µM (top of the series),3.07% (inactive)
same,"activity, negative = inhibition",[4]; at 38 µM (top of the series),15.2% (inactive)
same,Potency,[5],> 46 µM (inactive) and > 20.6 µM (inactive)
same,Potency,[6],> 46 µM (inactive) and > 20.6 µM (inactive)
same,Potency,[7],inactive
same,Potency,[8],inactive
same,outcome,[9],inactive
same,"activity change, negative = inhibition",[10]; at 25.7 µM (top of the series),-0.708% (inactive)
same,max response,[10]; [22],-15.4%
same,max response,[10]; [23],-16%
same,outcome,[11],inactive
same,Potency,[12],inactive
same,outcome,[13],inactive
same,Potency,[14]; parasite line A,158 nM (active)
same,Potency,[14]; parasite line B,316 nM (active)
same,Potency,[15],11200 nM (active)
same,Potency,[16],10000 nM (active)
same,Potency,[17],3980 nM (active)
same,Potency,[18],2390 nM (active)
same,Potency,[20],141 nM (active)
C=C1C2CC[C@@]3(C)C(c4ccoc4)OC(=O)C[C@@]13OC1CC(O)C(C)(C)C(CC(=O)OC)[C@@]12C (some centres not stated),"activity change, negative = inhibition",[10]; at 57.5 µM (top of the series),-26.4% (inactive) and -20.4% (inactive)
same,max response,[10]; [22],9.22% and 0.891%
same,max response,[10]; [23],-12.6% and -14.6%
same,Potency,[12],inactive
Cc1ccccc1[C@@H](OCCN(C)C)c1ccccc1,"activity change, negative = inhibition",[1]; [21],26.9% [at 17.2 µM] (inactive)
same,Potency,[2],inactive
same,"activity, negative = inhibition",[4]; at 17.2 µM (top of the series),5.39% (inactive)
same,"activity, negative = inhibition",[4]; at 38 µM (top of the series),20.8% (inactive)
same,Potency,[5],> 46 µM (inactive) and > 20.6 µM (inactive)
same,Potency,[6],> 46 µM (inactive) and > 20.6 µM (inactive)
same,Potency,[7],inactive
same,Potency,[8],inactive
same,outcome,[9],inactive
same,"activity change, negative = inhibition",[10]; at 25.7 µM (top of the series),-1.18% (inactive)
same,max response,[10]; [22],0.329%
same,max response,[10]; [23],1.49%
